# Source: PubChem BioAssay AID485346 (Sanford-Burnham Center for Chemical Genomics, 2010)
# In all, about 330,000 compounds went through this assay and about 10,000 (3%) were called active. For the sample, actives were picked, then their nearest neighbours and some compounds at random. Unmarked numbers belong to inactive results.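 How the source made its calls: active means inhibition of at least 50% at 8 µM in the primary screen; inactive means the rest.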
# Molecular target: Protein Mdm4 (Homo sapiens) + E3 ubiquitin-protein ligase Mdm2 (Homo sapiens) (UniProt O15151+Q00987)
# Sequence (O15151 whole entry, looked up): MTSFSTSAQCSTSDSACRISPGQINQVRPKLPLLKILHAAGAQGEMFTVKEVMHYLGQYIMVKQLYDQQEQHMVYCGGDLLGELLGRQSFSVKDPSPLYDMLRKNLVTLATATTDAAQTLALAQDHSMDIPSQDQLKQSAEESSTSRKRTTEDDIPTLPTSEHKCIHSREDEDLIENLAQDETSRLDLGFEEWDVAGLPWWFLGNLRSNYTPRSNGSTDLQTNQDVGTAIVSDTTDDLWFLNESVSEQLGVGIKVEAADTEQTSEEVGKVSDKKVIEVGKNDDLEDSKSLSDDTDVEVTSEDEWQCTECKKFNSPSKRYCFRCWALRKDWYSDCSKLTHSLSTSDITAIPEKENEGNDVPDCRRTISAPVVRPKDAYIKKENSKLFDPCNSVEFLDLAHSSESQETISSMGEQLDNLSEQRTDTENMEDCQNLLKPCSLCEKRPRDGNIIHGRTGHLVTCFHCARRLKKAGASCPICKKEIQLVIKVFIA
# Sequence (Q00987 whole entry, looked up): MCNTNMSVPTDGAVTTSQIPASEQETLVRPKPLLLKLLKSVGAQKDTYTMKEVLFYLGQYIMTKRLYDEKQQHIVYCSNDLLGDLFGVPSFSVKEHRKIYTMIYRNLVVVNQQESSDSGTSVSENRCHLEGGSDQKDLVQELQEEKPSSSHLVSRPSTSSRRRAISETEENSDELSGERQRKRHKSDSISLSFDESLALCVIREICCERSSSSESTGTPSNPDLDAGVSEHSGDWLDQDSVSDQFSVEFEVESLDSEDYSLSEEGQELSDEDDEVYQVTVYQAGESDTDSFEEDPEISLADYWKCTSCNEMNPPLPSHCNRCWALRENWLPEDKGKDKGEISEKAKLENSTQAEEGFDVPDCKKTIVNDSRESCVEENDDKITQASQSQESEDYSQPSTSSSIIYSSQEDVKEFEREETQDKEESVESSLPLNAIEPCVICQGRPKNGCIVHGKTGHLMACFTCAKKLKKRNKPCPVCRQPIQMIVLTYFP
# Assay: inhibitors of human Mdm2-MdmX association, primary screen, cell-based, luminescence, split luciferase, SaOS-2, uHTS (AID 485346)
# Conditions: SaOS-2 split-luciferase Mdm2/MdmX complementation, at 8 µM, hits give high values
row,Compound,inhibition
1,O=C(NCCCN1CCOCC1)c1ccc2c(c1)N(Cc1cccc(F)c1)C(=O)c1ccccc1S2,13.8%
2,COc1ccc(S(=O)(=O)N2CCN(C(=O)N(C)C)C2C)cc1 (stereo not drawn),-11.6%
3,CCOCc1nnc(NC(=O)CCC2CCCCC2)s1,15.7%
4,Cc1ccc(Nc2nnc(SC(C)C(=O)NC3CC3)s2)cc1 (stereo not drawn),22.3%
5,NC(=S)N/N=C/c1coc2cc(Cl)ccc2c1=O,-1.23%
6,Cc1cc(C)c2nc(-c3cccnc3)cc(C(=O)Nc3ccc(S(=O)(=O)Nc4onc(C)c4C)cc3)c2c1,-28.5%
7,Cc1ccsc1/C=N/Nc1ccc(Cl)nn1,-10.7%
8,CCn1cc(CN2CCC(C(=O)Nc3cccc(-c4cccc(Cl)c4)c3)CC2)c(C)n1,86.6% (active)
9,COc1ccc(/C=C2/SC(=O)N(CCCCCC(=O)Nc3ccccc3C(=O)O)C2=S)cc1,-4.65%
10,CN(C)CCNC(=O)/C(=C/c1cccc([N+](=O)[O-])c1)NC(=O)c1ccccc1,-8%
11,Cc1ccc(NC(=O)c2cc3ccccc3o2)cc1,-218%
12,COc1cc(C)cc(CN2CCC(Cc3ccccc3)CC2)c1O,-29.4%
13,Cc1ccc(C(=O)Nc2nnc(-c3ccncc3)s2)o1,-5.65%
14,CCOC(=O)c1c(-c2ccc(C)cc2)csc1/N=C(\C)C1=C(O)c2ccccc2C1=O,63.4% (active)
15,Cc1cc(C)nc(SCC(=O)N(C)C)n1,-9.55%
16,O=C(c1nnc(-c2ccc(Cl)cc2)o1)C1CCCC1,-34.3%
17,CCOc1ccccc1C1CC(c2cccc(NS(C)(=O)=O)c2)=NN1C(=O)c1ccccc1 (stereo not drawn),8.21%
18,COCCCNC(=S)N(CCN(C)C)Cc1cc2cc3c(cc2[nH]c1=O)OCCO3,-4.07%
19,COc1cccc2sc(N(CCCN(C)C)C(=O)C(c3ccccc3)c3ccccc3)nc12,92.5% (active)
20,N#Cc1cccc(CSc2nnc(CCCO)n2-c2ccccc2)c1,7%

row,Compound,inhibition
1,Cc1cc2[nH]ncc2cc1NC(=S)NC(=O)c1ccccc1,35%
2,CC(O)CN(Cc1ccc(Cl)cc1)CC(C)O (stereo not drawn),14.3%
3,COc1ccc(Nc2ncnc3ccc(Br)cc23)c(OC)c1,76.4% (active)
4,CCC1CCCCN1CCCNC(=O)c1cc2c(Cl)nc3ccccc3c2s1 (stereo not drawn),58.7% (active)
5,COc1ccc(C2CC(c3ccccc3)=NN2C(=O)c2ccc(Cl)c([N+](=O)[O-])c2)cc1 (stereo not drawn),88.8% (active)
6,CN(C)S(=O)(=O)c1ccc(N2CCCC2)c(C(=O)Nc2ccc(Br)cc2F)c1,16.4%
7,CCC(c1nnnn1C1CCCC1)N(Cc1cccs1)Cc1cc2cccc(C)c2[nH]c1=O (stereo not drawn),56.1% (active)
8,CC(C)(C)OC(=O)Nc1ccc([C@@H](NC(=O)OC(C)(C)C)C(=O)OC(C)(C)C)cc1,2.33%
9,O=C(O)CN1C(=O)CC(Cc2ccccc2)C1=O (stereo not drawn),3.44%
10,N/C(=N\OC(=O)/C=C/c1ccccc1)c1ccc(Br)cc1,13.5%
11,Cc1ccc(C(=O)NN(CCC#N)C2=NS(=O)(=O)c3ccccc32)cc1,6.64%
12,CCOC(=O)c1ccc2c(c1)nc(C)n2CC,-24.3%
13,CC(=O)C(CC(=O)N1CCCC1)C(=O)Nc1ccc(Cl)cc1 (stereo not drawn),-3.54%
14,CC1CCCCC12NC(=O)N(CC(=O)OCc1c(F)cccc1Cl)C2=O (stereo not drawn),2.6%
15,COc1ccc(C(=O)NN(C)c2nc(-c3ccccc3)cc(C)c2S(C)(=O)=O)cc1,2.68%
16,C[C@@H](NC(=O)OC(C)(C)C)c1nnc(S(=O)(=O)Cc2ccccc2)o1,53.4% (active)
17,CC(C)NC(=O)C(=O)NCCCOC(C)C,7.36%
18,COc1ccccc1N1CCN(/N=C/c2ccc(O)cc2O)CC1,16.1%
19,Cc1cc2oc3ccc(NCCC4CCCN4C)cc3c(=O)c2cc1C (stereo not drawn),90% (active)
20,CCOC(=O)[C@H]1[C@H]2COc3cc(OC)ccc3[C@@H]2N2C(=O)CN(Cc3ccc(Cl)cc3)C(=O)[C@@]12C,-12%

row,Compound,inhibition
1,Cc1csc2ncc(C(=O)N(Cc3ccccc3)c3ccccn3)c(=O)n12,0.705%
2,CC(C)(C)Nc1nc(-c2ccccn2)nc2ccccc12,87.5% (active)
3,O=C(NN=C1CCC(=NNC(=O)c2cccnc2)CC1)c1cccnc1,-0.152%
4,Cc1nc(Cl)cc(N/N=C/c2ccccc2)n1,-5.97%
5,COc1ccccc1/C=N/Nc1nc(C)c(C(C)=O)s1,-49.5%
6,CC(=O)NCc1ccc(-c2csc(NC(=O)CCCc3nc4ccccc4c(=O)[nH]3)n2)cc1,6.81%
7,CNC(=S)N/N=C/c1ccc(N2CCOCC2)s1,-16.1%
8,CCCC(=O)Nc1ccc(C(=O)N/N=C/c2ccc[nH]2)cc1,70.3% (active)
9,Cc1ccc(CC(=O)N(C)CC(=O)N(CC(C)C)c2c(N)n(CC(C)C)c(=O)[nH]c2=O)cc1C,-20.2%
10,NC(N)=N/N=C/c1ccc(OCc2ccc(Cl)cc2Cl)cc1,97.6% (active)
11,C[C@@]12C(=O)N(c3cccc(Br)c3)C(=O)N1[C@H](c1ccc(Cl)cc1)[C@@H]1C(=O)N(C3CCCCC3)C(=O)[C@@H]12,49.2%
12,COc1cc(C(=O)NCc2nnc(SCC(=O)c3ccc(Cl)cc3)o2)cc(OC)c1OC,6.35%
13,OCC[C@H]1C[C@@H](O)[C@H](O)[C@]2(OCCCc3ccccc32)O1,8.75%
14,CC(C)(C)OC(=O)C[C@@H]1C/C=C\C[C@@H](CC(=O)N[C@H](CO)Cc2ccccc2)C(=O)NC[C@@H](c2ccccc2)OC1=O,13.2%
15,CN(C)c1nc2n(c(=O)n1)CCO2,-0.85%
16,C/C=C/c1ccc(OCCCCN2CCC(C)CC2)c(OC)c1,-26%
17,COc1cccc(OCc2nnc3n2N=C(c2ccccc2)C(CC(=O)O)S3)c1 (stereo not drawn),-4%
18,COC(=O)Cn1nc(-c2ccccc2)c2cc(Cl)ccc21,10.1%
